# Compound activity as filed in PubChem.
# HTR5A inv ctr: counter-screen for OPRM1-OPRD1 inverse agonists: human HTR5A inverse agonism | hit rate 0.083% among 340,000 | inhibition, % at 9.3 µM | HTR5A cell line, luminescence | P47898; in the data active = inhibition mostly above about 23%, no sharp cut-off; inactive = mostly below about 18%
# Target sequence (P47898 whole entry, looked up): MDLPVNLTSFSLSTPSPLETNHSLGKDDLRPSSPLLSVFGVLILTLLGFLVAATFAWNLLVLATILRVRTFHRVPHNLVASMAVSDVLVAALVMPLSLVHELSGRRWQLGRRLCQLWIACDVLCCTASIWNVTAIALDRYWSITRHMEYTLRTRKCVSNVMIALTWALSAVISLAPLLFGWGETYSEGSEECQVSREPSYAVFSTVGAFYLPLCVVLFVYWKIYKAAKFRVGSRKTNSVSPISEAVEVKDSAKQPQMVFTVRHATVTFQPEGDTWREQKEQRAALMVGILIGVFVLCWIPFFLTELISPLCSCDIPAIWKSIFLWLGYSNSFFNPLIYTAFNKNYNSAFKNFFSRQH
# HTR5A ag ctr: HTR5A agonism, opioid heterodimer counter-screen. P47898. HTR5A agonist assay, luminescence, cell-based. activation, % at 9.3 µM. hit rate 0.61% among 340,000; in the data active = activation mostly above about 9.5%, no sharp cut-off; inactive = mostly below about 7.6%
# MsrA inhibitor: bovine MsrA inhibition. inhibition, % at 15.5 µM. hit rate 0.75% among 360,000. purified bovine MsrA, absorbance read-out. AID 651718; in the data active = inhibition above about 4.5%
# OPRM1-OPRD1 ag: OPRM1-OPRD1 heterodimerization agonism | P35372+P41143 | cells, luminescence | hit rate 0.3% among 340,000 | activation, % at 9.3 µM; in the data active = activation above about 18%
# MsrA act: activates bovine MsrA enzyme; purified bovine MsrA, absorbance read-out; activation, % at 10.6 µM; hit rate 0.3% among 360,000; in the data active = activation above about 7.5%
# MOR-DOR inv ag: inverse agonist of human OPRM1-OPRD1 heterodimerization; inhibition, % at 9.3 µM; hit rate 0.21% among 340,000; cell-based MOR-DOR heterodimer luminescence, inverse agonism; in the data active = inhibition above about 22%, passing the limit was not always enough
# OPRM1-D1 inv cf: OPRM1-OPRD1 heterodimer inverse agonism, confirmation | cells expressing OPRM1/OPRD1 heterodimer, luminescence | inhibition, % at 9.3 µM | shares compounds with MOR-DOR inv ag | hit rate 20% among 580; in the data active = inhibition above about 32%
# HTR5A inv ctr2: inverse agonist of human HTR5A in OPRM1-OPRD1 counter-screen; shares compounds with MOR-DOR inv ag; inhibition, % at 9.3 µM; HTR5A-expressing cells, luminescence, inverse agonism; 580 tested, under 10 active; call rule not given here
# A number is an active result; i = inactive; nt = no result given. An excerpt weighted towards active compounds, which were near 1.9% of everything screened.
SMILES,HTR5A inv ctr,HTR5A ag ctr,MsrA inhibitor,OPRM1-OPRD1 ag,MsrA act,MOR-DOR inv ag,OPRM1-D1 inv cf,HTR5A inv ctr2
COc1cc(CCN=Cc2cccc(OC)c2O)c([N+](=O)[O-])cc1OC,nt,nt,i,nt,nt,nt,nt,nt
Cc1cc(C)nc(NS(=O)(=O)c2ccc(NC(=O)C(C)C)cc2)n1,i,i,i,i,i,i,nt,nt
O=[N+]([O-])c1ccc(N2CCN(Cc3ccccc3)CC2)c2c1no[n+]2[O-],nt,nt,i,nt,i,nt,nt,nt
Cc1nc2ccc(C(=O)N3c4ccccc4N=C(c4ccc5c(c4)OCO5)C3C(=O)NCc3ccccc3)cc2[nH]1 (stereo not given),nt,nt,i,nt,nt,nt,nt,nt
O=C(Nc1ccc(C(=O)O)cc1)/C(=C\c1ccco1)NC(=O)c1ccccc1,i,i,i,i,i,i,nt,nt
CCCN1CCCCC(NC(=O)c2ccc3ccccc3c2)C1=O (stereo not given),nt,nt,i,nt,nt,nt,nt,nt
Cc1ccc(NC(=O)NCc2ccco2)cc1[N+](=O)[O-],nt,nt,i,nt,nt,nt,nt,nt
CCCCC(=O)NC(=S)Nc1ccccc1C(=O)Nc1ccccc1,i,i,i,i,i,30,i,i
Cn1c(=O)c2c(nc(SCC(=O)O)n2Cc2cccc(C(F)(F)F)c2)n(C)c1=O,i,i,i,i,i,i,nt,nt
CSC1=NC(=O)/C(=C/c2ccc(SC)cc2)S1,i,i,i,i,i,i,nt,nt
COc1ccc2[nH]cc(CCNS(=O)(=O)c3ccc(NC(C)=O)cc3)c2c1,nt,nt,i,nt,i,nt,nt,nt
COCC(C)NC(C(=O)Nc1cccc(C(C)=O)c1)c1ccccc1 (stereo not given),i,i,i,i,i,i,nt,nt
Nc1[nH]c(C(=O)c2ccc(Br)cc2)c(-c2cccc3ccccc23)c1C(=O)NCCc1c[nH]c2ccccc12,nt,nt,i,nt,nt,nt,nt,nt
CC1CC(C)CN(C(=O)c2cc3ccccc3o2)C1 (stereo not given),i,i,i,i,i,i,nt,nt
CCc1ccc2c(c1)C(=O)C(=O)N2CCS(=O)(=O)c1ccccc1,i,i,i,i,i,45,i,i
CCNC(=O)N1CCN(c2ccc(N3CCN(Cc4ccccc4)[C@@H](C)C3)c(C)c2)[C@@H](C)C1,nt,nt,i,nt,nt,nt,nt,nt
CC(=O)c1cccc(NC(=O)c2ccc([N+](=O)[O-])o2)c1,i,i,i,i,i,i,nt,nt
COc1ccc(N2CCN(C(=O)C3CCN(S(=O)(=O)c4ccc5c(c4)CC(C)N5C(=O)C4CC4)CC3)CC2)cc1 (stereo not given),nt,nt,i,nt,nt,nt,nt,nt
CCC1=NC(c2ccc(Br)cc2)N(O)C1(C)C (stereo not given),i,i,i,i,i,33,i,i
C/C(CC(=O)Nc1ccc(N(C)C)cc1)=N\NC(=O)c1cnccn1,i,i,i,i,i,39,i,i
O=C(Nc1ccc(O)c(-c2nc3ccccc3s2)c1)c1cccs1,i,i,i,i,i,36,i,i
O=C(N[C@H](c1cccc(Br)c1)[C@@H]1CCCC=C1c1ccccc1)C(F)(F)F,nt,nt,i,nt,nt,nt,nt,nt
C=CCN1C=C(C(=O)OCC)C(=O)CC1,nt,nt,i,nt,nt,nt,nt,nt
Cc1ccccc1OCCN1C(=O)C(=O)c2cccc(C)c21,i,i,i,i,i,58,i,i
CN1C(=O)C(O)(CC(=O)c2ccccc2O)c2cc(Br)ccc21 (stereo not given),i,i,i,i,i,68,i,i
SMILES,HTR5A inv ctr,HTR5A ag ctr,MsrA inhibitor,OPRM1-OPRD1 ag,MsrA act,MOR-DOR inv ag,OPRM1-D1 inv cf,HTR5A inv ctr2
Cc1ccc(C(=O)COC(=O)CCS(=O)(=O)c2ccccc2)cc1[N+](=O)[O-],i,i,i,i,i,42,i,i
CC(=O)Oc1ccc(/C=N/NC2=NS(=O)(=O)c3ccccc32)cc1,i,i,i,i,i,i,nt,nt
CC(C)C[C@@H]1COc2cccc(NCCO)c2S(=O)(=O)N1,nt,nt,i,nt,nt,nt,nt,nt
O=C(CCOc1ccccc1)OCC(=O)c1cc2ccccc2o1,i,i,i,i,i,37,i,i
N#CC(C#N)=C1C=CC=CN1/C(=C\c1ccccc1Cl)C(=O)c1ccccc1,i,i,i,i,i,35,i,i
COC(=O)[C@]12C[C@H](CC(=O)NCC3CCCCC3)C(=O)N(CCC3=CCCCC3)C1=C[C@H](C(C)(C)C)O[C@@H]2C,nt,nt,i,nt,nt,nt,nt,nt
CCn1nc([N+](=O)[O-])c(C(C#N)c2nc3cc(C(F)(F)F)ccc3s2)c(Cl)c1=O (stereo not given),i,i,i,i,i,31,i,i
COc1ccc(C2N=C(c3ccccc3)C(C)(C)N2O)cc1 (stereo not given),i,i,i,i,i,43,i,i
COc1cc(C=NNc2nc3c([nH]2)c(=O)n(C)c(=O)n3C)ccc1O,i,i,i,i,i,35,i,i
CC(C)NC(=O)CN1C(=O)C(=O)c2ccccc21,i,i,i,i,i,47,i,i
CC(=O)N(/N=C1\Sc2ccccc2C1=O)c1ccccc1C,i,i,i,i,i,51,i,i
CCCc1cc(=O)[nH]c(-n2[nH]c3c(c2=O)CCCC3)n1,i,i,i,i,i,33,i,i
CC(=O)N(/N=C1\Sc2ccccc2C1=O)c1ccccc1,i,i,i,i,i,34,i,i
Cc1ccc(C(=O)COC(=O)CNS(=O)(=O)c2ccccc2)cc1[N+](=O)[O-],i,i,i,i,i,59,i,i
CSc1nnc(C)c(/C=C/NOCc2ccc(Cl)cc2)n1,i,i,i,i,i,44,i,i
O=S(=O)(NNc1cccc(Cl)n1)c1ccc(Cl)cc1,i,i,i,i,i,80,50,i
CCOc1ccccc1/C=N\Nc1cnn(Cc2ccccc2)c(=O)c1Cl,i,i,i,i,i,i,nt,nt
CN(C)C(=O)N1CCN(C(=O)[C@H](CCc2ccccc2)NC(=O)[C@H]2O[C@@H](n3cnc4c(N)ncnc43)[C@H](O)[C@@H]2O)CC1,nt,nt,i,nt,nt,nt,nt,nt
O=S1(=O)CC(N2CCN(c3ccccn3)CC2)CN1C1CCCCC1 (stereo not given),nt,nt,i,nt,i,nt,nt,nt
CC(C)=CCCC1=CC[C@H]2[C@@H](C1)C(C(C)C)=CC(=O)[C@@]2(C)O,nt,nt,i,nt,nt,nt,nt,nt
CN(C)S(=O)(=O)c1ccc(Cl)c(NC(=O)COC(=O)/C=C/c2cnc3ccccc3n2)c1,i,i,i,i,i,i,nt,nt
COc1ccccc1OCCCN1C(=O)C(=O)c2cccc(C)c21,i,i,i,i,i,41,56,i
C=CC(=O)NC1CCCCN(CCC)C1=O (stereo not given),nt,nt,i,nt,nt,nt,nt,nt
COc1ccc(N2COC3c4cccc5cccc(c45)C32)cc1 (stereo not given),i,i,i,i,i,50,i,i
CCOc1ccc(CNC23CN4CN(CN(C4)C2)C3)cc1,i,i,i,i,i,16,i,i
COc1ccccc1C=C1SC(=S)NC1=O,i,i,i,i,i,i,nt,nt
CC(=O)NC(=S)Nc1ccccc1C(=O)Nc1ccccc1,i,i,i,i,i,27,i,i
CCn1c(Cl)c(C=O)s/c1=N\S(=O)(=O)c1ccccc1,i,i,i,i,i,34,i,i
CC(=O)OCC1(C)CN(c2ccccc2)N(C(=O)c2ccc(F)cc2)C1=O (stereo not given),i,i,i,i,i,44,i,i
